TRHR ag: qHTS for Small Molecule Agonists and Allosteric Enhancers of Human TRH Receptor: Primary Screen for Agonists. AID 493084, 2011. actives 0.18% (n = 360,000). Thyrotropin-releasing hormone receptor (Homo sapiens), P34981. activation, % at 2 µM. TRHR cells, calcium flux fluo-8, FDSS agonist mode
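Read-out: compound-evoked intracellular calcium rise in TRHR cells, fluo-8 dye, kinetic FDSS fluorescence at 1 s/cycle following a 10-cycle baseline. Cells cultured overnight before dye loading (30 min–1.5 h, RT).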
D1 PAM: Potentiators of Human D1 Dopamine Receptor: qHTS | D(1A) dopamine receptor (Homo sapiens), P21728 | HEK293 TREx D1 cells, calcium flux, dopamine EC20 potentiation | potentiation, % at 10 µM | actives 0.036% (n = 360,000) | AID 504651, 2011; in the data active means potentiation above about 30%
Target sequence (P21728 whole entry, looked up): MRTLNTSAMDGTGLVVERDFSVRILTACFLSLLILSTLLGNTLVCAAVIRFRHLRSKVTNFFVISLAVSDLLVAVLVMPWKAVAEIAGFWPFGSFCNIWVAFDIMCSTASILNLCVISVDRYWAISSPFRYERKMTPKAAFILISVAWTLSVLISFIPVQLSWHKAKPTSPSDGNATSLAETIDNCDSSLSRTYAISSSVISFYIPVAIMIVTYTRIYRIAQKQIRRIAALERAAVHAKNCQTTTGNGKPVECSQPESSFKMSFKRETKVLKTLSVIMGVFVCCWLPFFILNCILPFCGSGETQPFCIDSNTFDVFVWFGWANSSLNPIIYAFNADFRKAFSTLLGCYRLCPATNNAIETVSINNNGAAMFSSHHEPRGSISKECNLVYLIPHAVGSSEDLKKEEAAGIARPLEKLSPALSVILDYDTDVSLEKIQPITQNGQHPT
D1 antag: Antagonist of Human D 1 Dopamine Receptor: qHTS; HEK293 TREx D1 cells, calcium flux, dopamine EC80; stronger effect = lower value; activity change, negative = inhibition, % at 10 µM; actives 3.2% (n = 360,000); AID 504652, 2011; in the data active means activity change below about -30%
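Calcium flux readout: force-coupled, inducible Hek293 Trex D1 line, cells induced overnight at 30 C with tetracycline, dye-loaded 30–90 min at RT. Antagonism scored against EC80 dopamine challenge given 180 s after compound.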
D1 ag: Allosteric Agonists of the Human D1 Dopamine Receptor: qHTS | actives 1% (n = 360,000) | D(1A) dopamine receptor (Homo sapiens), P21728 | HEK293 T-REx D1 cells, calcium flux, agonist mode | activation, % at 2 µM
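Inducible HEK293 T-REx D1 cells, force-coupled to calcium signalling, were plated at 4000 cells/well with tetracycline and held overnight at 30 C. After no-wash calcium dye loading, compound-evoked calcium rise over 180 s flagged agonists.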
TRHR enhancer: qHTS for Small Molecule Agonists and Allosteric Enhancers of Human TRH Receptor: Primary Screen for Enhancers; AID 493056, 2011; enhancement, % at 2 µM; TRHR cells, fluo-8 calcium fluorescence, EC20 TRH enhancement; Thyrotropin-releasing hormone receptor (Homo sapiens), P34981; actives 0.66% (n = 360,000); in the data active means enhancement above about 30%
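Enhancer read-out: after compound pinning and an initial kinetic agonist-mode read, an EC20 of TRH (10 nM final) was injected and fluo-8 calcium signal (Ex 480/Em 530) followed at 1 s/cycle for 100 cycles in TRHR-expressing cells.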
Of the large screens only hits and unclear results are named; the others gave an inactive call; ! = a repeat was not active. Compounds with a hit are over-represented: about 4.7% of the library has one in this group of screens. Unless noted, no stated cut-off is given here; in the data, active means activation above about 30%; inactive means the rest.

CC(C)OP(=O)(OC(C)C)C(NC(=O)c1ccccc1Br)C(N)=O (stereo not drawn)	TRHR enhancer 32
COc1ccc(S(=O)(=O)N(C)CC(=O)N2CCOCC2)cc1	none
C/C(=N\NC(=O)c1cc(-c2cccc(OC(C)C)c2)nc2ccccc12)c1cccnc1	D1 antag -43
CC(C)(C)Cc1nnc(NC(=O)CCC2CCCCC2)s1	none
COc1ccc(OC)c(CCNC(=O)c2cccc(NC(=O)C3=C(C)OCCS3)c2)c1	none
COc1ccccc1CN1CCCC(N2CCN(c3ccccc3OC)CC2)C1 (stereo not drawn)	D1 antag -50
Cc1ccc(S(=O)(=O)N2CCN(C(=O)c3ccnn3C)CC2)cc1C	D1 antag -34
CC(C)c1ccc(N(CC(=O)O)S(=O)(=O)c2ccc3[nH]c(=O)c(=O)[nH]c3c2)cc1	none
O=P(c1ccccc1)(c1ccccc1)C(O)c1ccc(Br)cc1 (stereo not drawn)	none
Cc1ccccc1NS(=O)(=O)c1cccc2nonc12	none
CCCCNS(=O)(=O)c1ccc(S(=O)(=O)N2CCC3(CC2)OCCO3)cc1	D1 antag -46
CCCOC(=O)c1ccc(NC(=O)c2cc(OC)c(OC)c(OC)c2Br)cc1	D1 antag -36
C=C[C@@H]1c2cc(C)ccc2N(S(=O)(=O)c2ccc(C)cc2)[C@H](c2ccc(OC(C)=O)cc2)C1(C#N)C#N	D1 ag 39.6 (no result: D1 antag)
Cc1nc2ccc([N+](=O)[O-])cc2c(=O)n1Cc1cccc(F)c1	none
COC(=O)c1ccc(NC(=O)CSCc2ccccc2C)cc1	TRHR enhancer 40
O=C(Nc1cccc(C(F)(F)F)c1)C1CCN(S(=O)(=O)c2ccc(N3CCCC3=O)cc2)CC1	D1 antag -47
CCc1ccccc1NC(=O)Cn1c(=O)n(Cc2ccc(OC)cc2)c(=O)c2oc3ccccc3c21	TRHR enhancer 35
O=C(Nc1nc2ccccc2s1)NC1CCCCC1	none
Cn1c(=O)oc2cc(S(=O)(=O)Nc3ccccc3O)ccc21	D1 antag -40!
CCC(C(=O)OCC(=O)Nc1ccc(SC(F)F)cc1)c1ccccc1 (stereo not drawn)	D1 antag -36
COc1ccc(Cl)cc1C(=O)NCC(c1ccc(N(C)C)cc1)N1CCCC1 (stereo not drawn)	D1 ag 34
CCOc1ccc(/C=C(\C#N)C(=O)Nc2sc3c(c2C(=O)OC)CCC3)cc1OC	none
COc1ccc(-c2ccc3c(N)c(C(=O)Nc4cccc(C)c4)sc3n2)cc1	none
COc1ccc(C(CC(=O)N2CCOCC2)c2c(OC)cc(OC)c3c(-c4ccccc4)cc(=O)oc23)cc1 (stereo not drawn)	D1 antag -41
COc1cn(CC(=O)Nc2ccc(F)cc2)c(CN2CCCCC2)cc1=O	none
Cc1cccc(N2CCN(C(=O)C3CCN(C(=O)c4cc5sccc5n4C)CC3)CC2)c1C	none
COc1ccc(-c2cc(C(=O)Nc3c(C(=O)c4ccc(C)cc4)oc4ccccc34)no2)cc1	none
CC(=O)c1ccc(NC(=O)CN(C)S(=O)(=O)c2cc3c(cc2C)NC(=O)CO3)cc1	none
CCc1ccc2ncc(S(=O)(=O)c3ccc(C)c(C)c3)c(N3CCCC3)c2c1	none
CCOC(=O)c1ccc(NC(=O)CCc2c(C)nc3c(c(C)nn3C)c2C)cc1	none
COc1ccccc1Oc1ccc2c(c1)C(=O)N(c1cccc(O)c1)C2=O	none
COc1cc2c(cc1OC)[C@@H]1O[C@](CCCCN3C(=O)c4ccccc4C3=O)(C2)Oc2cc(C)n(-c3ccccc3)c(=O)c21	none
Cc1cc(C)n(CCN(C)c2nc3nonc3nc2N2CCCCC2)n1	none
COc1cc(NC(=O)c2c(F)c(F)c(OC)c(F)c2F)ccc1NC(=O)c1cccs1	D1 antag -46
COc1ccc(NC(=O)Nc2ccc(C(=O)N3CCOCC3)cc2)cc1OC	none
Cc1ccc(S(=O)(=O)NC(=O)Nc2ccc(C)cc2C)cc1	none
CCCCCCCNC(=O)C1(CC2CC(c3ccccc3)=NO2)CCN(C(=O)OC(C)(C)C)CC1 (stereo not drawn)	D1 antag -37
O=S(=O)(Cc1ccccc1)Nc1ccc(F)cc1	none
CCN(CC)S(=O)(=O)c1ccc(Oc2ccc(S(=O)(=O)N(CC)CC)cc2)cc1	D1 ag 30.7
COc1ccc(NC2=C(C(C)=O)C(c3ccc(OC)c(OC)c3)C(C(C)=O)C(C)(O)C2)cc1 (stereo not drawn)	D1 antag -86
Cc1ccc(Cn2ccc(=O)c(OCc3c(Cl)cccc3Cl)c2C)cc1	TRHR enhancer 39
Cc1csc(NC(=O)CSc2ccc(-c3ccccn3)nn2)n1	D1 antag -98
COc1ccc(N=Nc2nc3ccc(Br)cc3n2C)cc1	D1 ag 343
COc1ccc(NC(=O)CN2CCN(C(=O)N3CCOCC3)CC2)cc1	none
Cc1ccc(-c2c(C(=O)N/N=C/c3ccco3)nnn2-c2nonc2N)cc1	D1 ag 94
COc1ccc(CNc2nc3ccccc3n2CCN2CCCCC2)c(OC)c1	D1 antag -41
C=CCN1C(=O)/C(=C/c2ccc(O)c(OC)c2)S/C1=N/c1nccs1	TRHR ag 72, D1 ag 130
Cc1sc2ncnc(N/N=C/c3ccc(O)cc3)c2c1C	D1 antag -86.2
O=[N+]([O-])c1ccc(N/N=C/c2c[nH]c3ccccc23)c(S(=O)(=O)Nc2ccc(Cl)cc2)c1	D1 ag 45
Cc1ccc(Cn2c(=O)c3cccnc3n(Cc3ccc(C)cc3)c2=O)cc1	D1 antag -30.3
CCOC(=O)N1CCC(Nc2c(NCCCN3CCN(C4CCCCC4)CC3)c(=O)c2=O)CC1	D1 antag -43
CCn1cc(S(=O)(=O)c2cc(C)cc(C)c2)c(=O)c2cc(F)c(N3CCCCC3)cc21	none
COCc1nnc(NC(=O)c2cccc(NC(=O)c3ccccc3)c2)s1	none
CCCCN(C)C(=O)CN1C(=O)c2cccnc2Oc2ccc(Cl)cc21	none
CCN(C(=O)c1cnc(N2CCOCC2)c2ccccc12)c1cc(C)ccc1C	D1 antag -43
CNC(=S)N(CCc1c(C)[nH]c2ccc(Cl)cc12)Cc1cccnc1	D1 ag 31
COC(=O)C1=NN(C(=O)c2ccccc2)C(O)(c2ccc([N+](=O)[O-])cc2)C1 (stereo not drawn)	D1 ag 86.3
CCN1C(=NCc2ccc(OC)cc2)N[C@@H](c2ccccc2)[C@H](C(=O)OC)[C@H]1C	TRHR enhancer 30.8
COc1ccc(OC)c2c(C)cc(N3CCCCCC3)nc12	none
Cc1cc(C)c2c(=O)cc(C(=O)Nc3sc4c(c3C(=O)NCc3cccnc3)CCCC4)oc2c1	none
O=C(COc1ccccc1Cl)N1CCc2ccccc2C1	none
CC12CCC(=O)N1C(C(=O)Nc1ccccc1F)CS2 (stereo not drawn)	none
CCn1cc([N+](=O)[O-])c(C(=O)N2N=C(c3ccc(OC)cc3OC)CC2c2ccccc2O)n1 (stereo not drawn)	D1 antag -31
COc1cccc(-c2nc(CS(=O)(=O)CC(=O)NCC(C)c3ccccc3)c(C)o2)c1 (stereo not drawn)	D1 ag 70

Compound activity from PubChem BioAssay.
